Experimental data: ChEMBL document CHEMBL4513216, “Probing the Open Global Health Chemical Diversity Library for Multistage-Active Starting Points for Next-Generation Antimalarials” (ACS Infect Dis, 2020)
Out of some 68,000 compounds screened, about 2,700 (4%) showed an effect of 50% or more. The sample holds strong results, similar compounds and a random draw of the others, so the mix is not that of the screen.

These compounds were tested on Plasmodium berghei (assay: Screen against P. berghei liver stage (PbLuc), transformed with Luciferase, at 2uM). Conditions: tested at 2 uM.
Type: functional, HepG2

Structure (SMILES)	INHIBITION [%]
N#Cc1ccc(C(=O)N2CCC(Oc3ccc(C#N)cn3)CC2)cc1	20.49
CC(=O)NCCNC(=O)CN1CCOC(Cn2cccn2)C1 (stereo not given)	-21.68
Cc1cc(C)n(CC2CN(CC(=O)N3CCC3)CCO2)n1 (stereo not given)	-9.17
CCCN(CCO)C(=O)C1CCC(=O)N(Cc2ccc(Cl)cc2)C1 (stereo not given)	-49.57
Cc1ccc(-c2nc(C(=O)NCC3CCOC3)cs2)cc1 (stereo not given)	49.9
O=S(=O)(C1CC1)N1CCc2onc(COc3ccccn3)c2C1	16.03
Cc1cc(CN2CCN(CC(O)c3ccc4c(c3)OCO4)CC2)no1 (stereo not given)	-19.1
CCn1c(C)nnc1CN(C)C1CCN(Cc2c(C)noc2C)C1 (stereo not given)	4.72
Cc1csc(CCNC(=O)c2cc3c(nc2O)CCC(C)C3)n1 (stereo not given)	-46.57
O=C(NCc1ccc(OCC2CC2)nc1)C1COc2ccccc2O1 (stereo not given)	2.21
Cc1ccccc1-c1cncc(C2CCN(C3CCOCC3)CC2)n1	8.63
Cc1nccn1C1CCCN(C(=O)c2ccc3nnc(C)n3c2)C1 (stereo not given)	6.12
O=C(NCC1CC1)C1CCC2(CCN(C(=O)c3ccoc3)CC2)O1 (stereo not given)	36.99
COCCCNC(=O)CN(C)C(=O)c1cc(C)ccc1N(C)C(C)C	-61.5
O=C(Nc1cnccn1)[C@@H]1C[C@H]2OCC[C@H]2N(Cc2ccsc2)C1	59.52
CCN(C(=O)NCc1ccccc1OC(F)F)C(C)c1cccnc1 (stereo not given)	38.67
COc1ccc(-n2cc3nc(N4CCCC4)[nH]cc-3c2=O)cc1Cl	26.03
CN1CCC(N(C)CCC(=O)N2CCC(CCc3ccccc3)CC2)C1 (stereo not given)	66.79
CN(Cc1ncc(-c2ccccc2)o1)C1CCCN(c2cccnn2)C1 (stereo not given)	-4.81
O=C(C1CCCCO1)N1CCc2ncnc(NCCO)c2CC1 (stereo not given)	57.89
Cc1ccc(C(=O)N2CCN(C)C3(CCC(=O)N(C)CC3)C2)c(F)c1 (stereo not given)	18.22
O=C(Nc1nccs1)N(CCO)Cc1ccsc1	-14.3
CCc1ccccc1CN1CCn2nc(CNC(C)=O)cc2C1	-31.66
O=C(CCn1ccccc1=O)N1CCCC(COc2ccc(F)cc2)C1 (stereo not given)	8.25
O=C(NC1CCN(C2CC2)CC1)c1cc(Cl)ccc1-n1cnnn1	19.04
Cc1nc(N2CCC(O)(c3ccc(F)cc3)CC2)c2c(C)nn(C)c2n1	15.92
Cn1cc(CN2CCCN(C(=O)c3ccc4ccccc4n3)CC2)cn1	30.05

Structure (SMILES)	INHIBITION [%]
Cc1nnc2n1CCN(Cc1csc(-c3cnn(C)c3)n1)C2	57.34
CC(c1nc(C(C)(C)C)no1)N1CCC(N2CCCC2)CC1 (stereo not given)	4.52
Cc1nn(C)c(Oc2ccc(Cl)cc2)c1CN1CC[C@H](CO)[C@@H](O)C1	43.44
O=C(CCN1CCCCO1)NCc1cn2c(n1)SCC2	21.36
CCC1CN(Cc2nc(C(C)C)no2)CCC(=O)N1Cc1ccccc1 (stereo not given)	8.14
CC(=O)NCCNC(=O)C1(N2CCCCC2)Cc2ccccc2C1	10.91
CN(C)c1cc(CNC(=O)c2cnccn2)ccn1	-14.75
CC(=O)N(C)C1CCN(c2ncc3c(n2)CCN3c2ccccc2)C1 (stereo not given)	-13.72
COc1ccc(C(C)NCc2c[nH]nc2C)cc1Br (stereo not given)	-8.5
Nc1nccc(N2CCNC(C(=O)NCc3ccccn3)C2)n1 (stereo not given)	50.94
COc1cc(N2CCC(c3nccn3Cc3ccccn3)CC2)ncn1	53.19
O=C(CC[C@@H]1CCCN2CCCC[C@H]12)NCCc1nc(O)cc(O)n1	51.77
CN(Cc1cn2c(n1)CN(Cc1ccsc1)CC2)Cc1ccco1	-9.48
Cc1n[nH]c(C)c1CNC(=O)CSCc1ccccc1Cl	37.77
CCn1nc(C)c2c1cnn2CCNS(=O)(=O)c1ccccc1	0.36
CCCc1nnc2sc(CC3CN(Cc4ccccc4)CCO3)nn12 (stereo not given)	51.43
Cc1ccc([C@@H]2CN(S(=O)(=O)N(C)C)C[C@H]2N(C)C)cc1	28.49
Cc1ccc(N2C[C@H]3CCC[C@@H](CN4CCOCC4)[C@H]3C2)nn1	-7.49
O=C(CCc1cc2n(n1)CCN(CCCn1cccc1)C2)N1CCCC1	5.1
CCn1cc(CN2CCc3nc(N4CCOCC4)nc(O)c3CC2)cn1	7.86
CN(C)C(=O)c1csc(-c2ccoc2)n1	38.83
CCCNC(=O)NCc1cccnc1OC	56.12
NC(=O)CC1CCN(C(=O)NCCc2ccc(Cl)s2)CC1	15.47
CCN1CC2(CCC1=O)CCN(Cc1cccc(OC(F)F)c1)CC2	-1.38
CCc1nc(-c2noc3ccc(C(=O)NCCN(C)C)cc23)co1	-18.52
CCc1nnc2n1CCN(C(=O)CN(CC)CC)C2	58.05
CN(Cc1ccccc1)C(=O)[C@@H]1Cc2[nH]cnc2CN1C	4.59

Structure (SMILES)	INHIBITION [%]
CCn1ncc(C(=O)NCCc2nc(-c3ccncc3)n[nH]2)c1C	9.61
Cc1noc(C)c1CN1CCN(C(C)c2nc(C3CC3)no2)CC1 (stereo not given)	33.22
CCN1CCN(C2CCN(Cc3noc(C4CC4)n3)CC2)C1=O	24.65
COCCN1C[C@@H](C(=O)O)[C@H](c2ccccc2C)C1	42.2
O=C(CCCc1ccccn1)NCC(O)c1c(F)cccc1F (stereo not given)	17.98
O=C(CSc1ccccn1)N1CCN(CCO)[C@@H]2CS(=O)(=O)C[C@@H]21	67.28
Fc1ccc(-c2noc3c2CN(CC2CC2)CC3)cc1F	21.49
CN1[C@@H](CCC(=O)NCc2ccc(F)cc2)CNC(=O)[C@H]2NCC[C@H]21	4
CCOc1cccc(CCNC(=O)Cc2ccccc2O)n1	76.82
CCc1ccc(O)c(C(=O)N2CCN(CC(=O)N(C)C)CC2)c1	55.26
CCc1nnc(SC2CCCN(c3cnn(C)c3)C2=O)n1C (stereo not given)	11.87
COCc1nc(C2CC2)nn1-c1cc(Cl)ccc1OC	52.98
Cc1nn(C)c(Cl)c1C1CCCN1C(=O)c1csnn1 (stereo not given)	75.98
COCCn1cc2c(n1)C(CNS(C)(=O)=O)OCC2 (stereo not given)	35.07
COc1ccc(CNC(=O)NCCc2csc(C)n2)cn1	-33.61
Cc1cc(CN2CCOC(CN(C)C)C2)no1 (stereo not given)	16.64
CCOc1ncnc2c1CCN(c1cc(C(F)(F)F)ncn1)CC2	-17.38
CCCc1nc(C)cc(N2CCNC(C(=O)NCc3cccnc3)C2)n1 (stereo not given)	19.81
COc1ccc(Cl)cc1-n1cnc(CCNC(C)=O)c1	26.74
Cc1ccc(Oc2ncccc2C(=O)N(C)CCCN(C)C)c(C)c1	32.85
OC1(CN(Cc2cccnc2)C2CCCCC2)CNCCOC1 (stereo not given)	74.3
Cc1cc(N2CCCC(c3nncn3C3CC3)C2)ncn1 (stereo not given)	-23.49
Cc1nc(C)n(CC2CCCN(CCOc3ccccc3C#N)C2)n1 (stereo not given)	-70.51
CNc1cncc(C2CCCN2S(=O)(=O)c2ccccc2F)n1 (stereo not given)	29.89
CN1CCC(N(C)CCC(=O)N2CCC(Cc3ccc(F)cc3)CC2)C1 (stereo not given)	20.36
CCC[C@@H]1CN(Cc2cc(OC)c3c(c2)OCO3)C[C@H]1C(=O)O	57.75
CC(Cn1cc(Br)cn1)C(=O)Nc1ccc(Cl)cn1 (stereo not given)	29.12

Structure (SMILES)	INHIBITION [%]
CCc1nc(CN(C)C2CCN(CCc3ccncc3)C2)no1 (stereo not given)	-11.16
Cc1noc(-c2ccc(Oc3cccc(CN4CCCC4)c3F)nc2)n1	-9.95
Cc1cccc(-c2nc(C)nn2CC(=O)NCC(C)C)c1	-9.49
Cc1nc(C2CCCN(C(=O)C3=NN(C(C)C)C(=O)CC3)C2)no1 (stereo not given)	21.24
CC1COCCN1C(=O)COc1ccc(Oc2ccccn2)cc1 (stereo not given)	41.88
CCCn1ncc(CN2C[C@@H]3CCCN3C[C@H]2Cc2ccccc2)c1C	37.6
Cc1nc2sccn2c1C(=O)N1CCc2c(nc(N)[nH]c2=O)C1	-14.71
CC(C)CC(=O)N1CC(=O)N(Cc2ccco2)CC(O)C1 (stereo not given)	-6.69
CCc1nc2n(n1)CC(NCc1cn(C)nc1-c1cccnc1)CC2 (stereo not given)	54.29
CNc1[nH]nc(N)c1C(=O)Nc1ccc(OC)cc1	52.21
CCc1nnc(C(C)N2CCN(CCC(=O)NC3CC3)CC2)o1 (stereo not given)	35.61
Cc1ccc2nc(C(=O)N3C[C@@H](C(=O)O)[C@H](c4cccnc4)C3)cn2c1	1.52
FC(F)C(F)(F)COCc1ncnn1-c1ccc2c(c1)OCO2	57.34
O=C(NCCCn1nc2ccccn2c1=O)Nc1ccc(F)cc1F	4.96
CCc1nc(CN2CCN(C(=O)c3csnn3)CC2)cs1	32.64
Cc1ccc(CN2CCC3(CCCN3S(C)(=O)=O)CC2)s1	-26.46
CN(CC(N)=O)Cc1ccc(F)cc1Cl	-6.61
Cc1ccc(-c2nc(CN3CCOC(Cn4cccn4)C3)co2)cc1 (stereo not given)	1.02
O=C(NCc1nnc2n1CCCC2)N1CCc2sccc2C1	53.11
CS(=O)(=O)Nc1cccc(C(=O)Nc2ccc3c(c2)C(=O)NC3)c1	-7.99
CCN1C(=O)C(c2ccccc2)CC12CCN(CCO)CC2 (stereo not given)	21.06
Cc1ccc(NCCCNc2nccc(-c3cn(C)nc3C)n2)nc1	37.5
Cc1ccc(CN2CCC3(CC(C(=O)NC4CCC4)=NO3)C2)o1 (stereo not given)	-27.21
Cc1nc(CN2CCCC2Cn2cncn2)no1 (stereo not given)	-21.93
